For assay [1], the target named is Mitogen-activated protein kinase 3 (Homo sapiens) (UniProt P27361). Particulars: at 1 µM.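 Further: values are mean percent inhibition of MAPK3.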
Assay [2] addresses SRSF protein kinase 3 (Homo sapiens) (UniProt Q9UPE1). Particulars: at 0.1 µM.
For assay [3] the target is unchanged. Particulars: at 1 µM.
Assay [4] concerns the target Mitogen-activated protein kinase 14 (Homo sapiens) (UniProt Q16539). As to conditions: at 0.1 µM.
Assay [5] has the same target. As to conditions: at 1 µM.
Assay [6] has as its target Mitogen-activated protein kinase 11 (Homo sapiens) (UniProt Q15759). Particulars: at 0.1 µM.
Assay [7] has the same target. As to conditions: at 1 µM.
Assay [8] concerns the target T1, Mitogen-activated protein kinase 13 (Homo sapiens) (UniProt O15264).
T1 sequence (whole entry): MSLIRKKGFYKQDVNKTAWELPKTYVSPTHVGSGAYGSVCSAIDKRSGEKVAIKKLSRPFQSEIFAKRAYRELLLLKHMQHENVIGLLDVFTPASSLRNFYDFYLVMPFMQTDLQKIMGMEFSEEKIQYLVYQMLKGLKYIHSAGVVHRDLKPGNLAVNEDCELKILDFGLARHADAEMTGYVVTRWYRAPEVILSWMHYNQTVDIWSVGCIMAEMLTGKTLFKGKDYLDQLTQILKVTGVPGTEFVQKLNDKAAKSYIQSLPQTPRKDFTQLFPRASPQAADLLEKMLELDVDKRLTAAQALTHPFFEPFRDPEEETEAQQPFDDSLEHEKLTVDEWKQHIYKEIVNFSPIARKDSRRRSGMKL
As to conditions: at 0.1 µM.

In assay [9] the target is T1, Mitogen-activated protein kinase 13 (Homo sapiens). As to conditions: at 1 µM.
The target of assay [10] is T2, Mitogen-activated protein kinase 12 (Homo sapiens) (UniProt P53778).
T2 sequence (whole entry): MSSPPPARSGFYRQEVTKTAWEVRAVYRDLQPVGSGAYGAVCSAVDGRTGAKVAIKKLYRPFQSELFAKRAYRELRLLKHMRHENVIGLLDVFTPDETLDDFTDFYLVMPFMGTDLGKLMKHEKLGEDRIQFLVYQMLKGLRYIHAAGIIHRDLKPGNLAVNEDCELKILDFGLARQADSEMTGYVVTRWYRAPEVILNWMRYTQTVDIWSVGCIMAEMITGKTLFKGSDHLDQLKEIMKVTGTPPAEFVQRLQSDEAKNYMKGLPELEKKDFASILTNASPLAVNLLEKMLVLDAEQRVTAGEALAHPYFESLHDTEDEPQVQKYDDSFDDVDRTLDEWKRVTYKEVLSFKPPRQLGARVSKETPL
Particulars: at 0.1 µM.

In assay [11] the target is T2, Mitogen-activated protein kinase 12 (Homo sapiens). Particulars: at 1 µM.
The target of assay [12] is SRSF protein kinase 1 (Homo sapiens) (UniProt Q96SB4). Particulars: at 0.1 µM.
SRSF protein kinase 1 (Homo sapiens), sequence (Q96SB4 whole entry): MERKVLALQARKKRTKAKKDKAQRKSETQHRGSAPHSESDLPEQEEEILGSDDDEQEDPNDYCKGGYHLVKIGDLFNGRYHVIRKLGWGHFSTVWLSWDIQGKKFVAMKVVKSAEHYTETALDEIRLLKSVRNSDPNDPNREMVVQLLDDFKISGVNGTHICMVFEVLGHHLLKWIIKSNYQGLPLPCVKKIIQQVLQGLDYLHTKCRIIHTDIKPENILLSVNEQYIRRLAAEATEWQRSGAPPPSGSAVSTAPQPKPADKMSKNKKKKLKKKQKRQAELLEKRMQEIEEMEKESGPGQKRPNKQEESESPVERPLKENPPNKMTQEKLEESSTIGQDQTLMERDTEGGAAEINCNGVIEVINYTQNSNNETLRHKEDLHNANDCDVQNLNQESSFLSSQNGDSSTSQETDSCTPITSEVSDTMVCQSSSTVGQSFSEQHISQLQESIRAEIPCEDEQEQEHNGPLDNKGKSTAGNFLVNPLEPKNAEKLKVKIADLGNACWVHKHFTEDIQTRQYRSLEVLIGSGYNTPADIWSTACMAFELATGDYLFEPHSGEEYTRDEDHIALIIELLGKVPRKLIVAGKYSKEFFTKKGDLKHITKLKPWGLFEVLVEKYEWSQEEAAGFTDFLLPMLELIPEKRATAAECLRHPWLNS
Assay [13] shares this target. Particulars: at 1 µM.
Assay [14] deals with Phosphatidylinositol 4,5-bisphosphate 3-kinase catalytic subunit alpha isoform (Homo sapiens) (UniProt P42336). As to conditions: at 0.1 µM.
Phosphatidylinositol 4,5-bisphosphate 3-kinase catalytic subunit alpha isoform (Homo sapiens), sequence (P42336 whole entry, canonical isoform): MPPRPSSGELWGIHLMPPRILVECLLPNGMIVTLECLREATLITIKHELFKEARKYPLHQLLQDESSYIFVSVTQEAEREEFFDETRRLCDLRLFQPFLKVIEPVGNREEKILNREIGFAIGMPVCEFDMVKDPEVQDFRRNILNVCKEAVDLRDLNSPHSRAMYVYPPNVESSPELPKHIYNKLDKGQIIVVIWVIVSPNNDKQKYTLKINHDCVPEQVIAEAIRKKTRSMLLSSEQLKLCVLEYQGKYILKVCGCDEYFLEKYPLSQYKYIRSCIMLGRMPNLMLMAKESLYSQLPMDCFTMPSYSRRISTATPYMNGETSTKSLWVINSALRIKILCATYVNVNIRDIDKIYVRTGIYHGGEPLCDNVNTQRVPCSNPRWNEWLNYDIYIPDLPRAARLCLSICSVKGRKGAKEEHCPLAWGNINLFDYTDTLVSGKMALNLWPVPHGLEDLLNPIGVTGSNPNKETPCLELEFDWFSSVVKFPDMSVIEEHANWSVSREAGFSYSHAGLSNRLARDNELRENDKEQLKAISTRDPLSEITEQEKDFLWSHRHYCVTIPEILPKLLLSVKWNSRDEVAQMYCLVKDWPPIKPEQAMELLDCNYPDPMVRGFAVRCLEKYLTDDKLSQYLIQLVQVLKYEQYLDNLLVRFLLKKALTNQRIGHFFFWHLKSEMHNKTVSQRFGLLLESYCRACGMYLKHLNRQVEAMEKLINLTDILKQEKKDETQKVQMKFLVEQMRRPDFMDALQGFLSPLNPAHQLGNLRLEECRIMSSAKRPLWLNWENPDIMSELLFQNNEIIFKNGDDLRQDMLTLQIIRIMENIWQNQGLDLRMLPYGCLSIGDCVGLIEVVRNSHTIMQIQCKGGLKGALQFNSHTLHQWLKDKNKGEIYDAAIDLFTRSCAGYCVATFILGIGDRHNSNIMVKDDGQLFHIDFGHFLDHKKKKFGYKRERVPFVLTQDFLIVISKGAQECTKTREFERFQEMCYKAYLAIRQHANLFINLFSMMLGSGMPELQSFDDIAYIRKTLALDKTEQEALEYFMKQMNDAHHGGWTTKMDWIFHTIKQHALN
The target is the same in assay [15]. As to conditions: at 1 µM.
In assay [16] the target is T3, Phosphatidylinositol 4,5-bisphosphate 3-kinase catalytic subunit delta isoform (Homo sapiens) (UniProt O00329).
T3 sequence (whole entry): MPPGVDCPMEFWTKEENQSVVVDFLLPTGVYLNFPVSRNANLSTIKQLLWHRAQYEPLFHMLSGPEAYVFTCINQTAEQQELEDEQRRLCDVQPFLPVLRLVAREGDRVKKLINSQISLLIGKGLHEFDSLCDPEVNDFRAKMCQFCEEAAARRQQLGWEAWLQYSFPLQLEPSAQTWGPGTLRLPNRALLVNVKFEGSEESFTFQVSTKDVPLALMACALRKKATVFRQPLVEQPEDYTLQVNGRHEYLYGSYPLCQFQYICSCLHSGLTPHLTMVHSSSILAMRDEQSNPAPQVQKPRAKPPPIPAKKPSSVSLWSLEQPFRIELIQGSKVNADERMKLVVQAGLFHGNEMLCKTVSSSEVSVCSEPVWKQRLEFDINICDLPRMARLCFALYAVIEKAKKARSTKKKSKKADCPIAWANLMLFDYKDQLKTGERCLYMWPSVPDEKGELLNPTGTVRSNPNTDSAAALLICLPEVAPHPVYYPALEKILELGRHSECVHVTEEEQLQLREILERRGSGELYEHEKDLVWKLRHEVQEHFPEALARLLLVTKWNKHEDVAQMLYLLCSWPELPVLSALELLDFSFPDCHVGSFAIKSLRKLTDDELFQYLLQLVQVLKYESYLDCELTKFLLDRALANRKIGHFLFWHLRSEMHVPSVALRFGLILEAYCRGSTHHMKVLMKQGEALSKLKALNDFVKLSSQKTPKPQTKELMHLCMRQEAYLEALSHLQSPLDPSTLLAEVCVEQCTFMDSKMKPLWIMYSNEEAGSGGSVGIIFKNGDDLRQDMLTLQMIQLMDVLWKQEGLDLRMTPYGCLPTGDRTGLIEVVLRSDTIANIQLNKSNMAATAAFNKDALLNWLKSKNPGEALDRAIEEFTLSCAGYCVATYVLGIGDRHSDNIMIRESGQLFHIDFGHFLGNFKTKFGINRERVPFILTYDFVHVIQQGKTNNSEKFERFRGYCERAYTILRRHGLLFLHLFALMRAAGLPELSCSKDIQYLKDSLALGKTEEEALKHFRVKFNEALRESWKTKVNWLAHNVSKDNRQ
As to conditions: at 0.1 µM.

In assay [17] the target is T3, Phosphatidylinositol 4,5-bisphosphate 3-kinase catalytic subunit delta isoform (Homo sapiens). As to conditions: at 1 µM.
Assay [18] addresses Phosphatidylinositol 4-kinase beta (Homo sapiens) (UniProt Q9UBF8). Particulars: at 0.1 µM.
The target is the same in assay [19]. As to conditions: at 1 µM.
Assay [20] deals with Sphingosine kinase 1 (Homo sapiens) (UniProt Q9NYA1). Particulars: at 0.1 µM.
Sphingosine kinase 1 (Homo sapiens), sequence (Q9NYA1 whole entry): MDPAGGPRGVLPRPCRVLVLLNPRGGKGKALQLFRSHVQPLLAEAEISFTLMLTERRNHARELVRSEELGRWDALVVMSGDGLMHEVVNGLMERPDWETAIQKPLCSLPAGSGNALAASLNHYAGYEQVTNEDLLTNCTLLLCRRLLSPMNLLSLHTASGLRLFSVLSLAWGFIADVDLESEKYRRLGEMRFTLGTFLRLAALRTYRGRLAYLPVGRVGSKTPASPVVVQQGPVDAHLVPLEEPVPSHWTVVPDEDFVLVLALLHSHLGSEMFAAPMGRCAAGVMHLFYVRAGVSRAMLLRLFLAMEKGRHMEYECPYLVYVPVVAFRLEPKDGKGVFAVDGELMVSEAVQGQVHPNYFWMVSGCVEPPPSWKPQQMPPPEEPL

Each structure is given as a SMILES string.

Mitogen-activated protein kinase 11 (Homo sapiens), sequence (Q15759 whole entry): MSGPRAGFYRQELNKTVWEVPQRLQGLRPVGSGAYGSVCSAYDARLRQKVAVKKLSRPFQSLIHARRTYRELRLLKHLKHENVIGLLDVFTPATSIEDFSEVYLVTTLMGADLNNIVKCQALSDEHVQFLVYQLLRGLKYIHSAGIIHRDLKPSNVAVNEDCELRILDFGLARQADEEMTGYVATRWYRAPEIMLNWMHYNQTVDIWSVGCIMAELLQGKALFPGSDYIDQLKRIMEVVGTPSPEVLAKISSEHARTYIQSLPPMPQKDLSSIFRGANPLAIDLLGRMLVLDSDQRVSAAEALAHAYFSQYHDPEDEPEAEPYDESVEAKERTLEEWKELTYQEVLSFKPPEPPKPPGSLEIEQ
Mitogen-activated protein kinase 14 (Homo sapiens), sequence (Q16539 whole entry): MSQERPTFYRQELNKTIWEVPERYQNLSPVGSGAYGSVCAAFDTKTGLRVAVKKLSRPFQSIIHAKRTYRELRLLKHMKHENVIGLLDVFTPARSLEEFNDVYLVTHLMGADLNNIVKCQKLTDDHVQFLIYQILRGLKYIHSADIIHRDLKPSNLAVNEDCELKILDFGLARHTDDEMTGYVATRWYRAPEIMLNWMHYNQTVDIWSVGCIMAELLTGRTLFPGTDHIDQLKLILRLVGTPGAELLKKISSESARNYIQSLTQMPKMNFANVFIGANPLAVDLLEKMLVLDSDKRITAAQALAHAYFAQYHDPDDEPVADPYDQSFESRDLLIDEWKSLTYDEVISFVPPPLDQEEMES
Mitogen-activated protein kinase 3 (Homo sapiens), sequence (P27361 whole entry): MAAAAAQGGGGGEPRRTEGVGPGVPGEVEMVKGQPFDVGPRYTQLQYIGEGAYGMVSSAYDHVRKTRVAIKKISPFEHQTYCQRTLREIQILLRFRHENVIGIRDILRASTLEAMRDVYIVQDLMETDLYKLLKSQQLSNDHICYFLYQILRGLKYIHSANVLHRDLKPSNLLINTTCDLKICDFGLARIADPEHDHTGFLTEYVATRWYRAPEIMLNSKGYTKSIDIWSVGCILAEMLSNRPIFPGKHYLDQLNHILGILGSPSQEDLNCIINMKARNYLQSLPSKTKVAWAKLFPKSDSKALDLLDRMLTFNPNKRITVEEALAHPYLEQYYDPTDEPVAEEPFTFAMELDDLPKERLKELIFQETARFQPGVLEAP
SRSF protein kinase 3 (Homo sapiens), sequence (Q9UPE1 whole entry): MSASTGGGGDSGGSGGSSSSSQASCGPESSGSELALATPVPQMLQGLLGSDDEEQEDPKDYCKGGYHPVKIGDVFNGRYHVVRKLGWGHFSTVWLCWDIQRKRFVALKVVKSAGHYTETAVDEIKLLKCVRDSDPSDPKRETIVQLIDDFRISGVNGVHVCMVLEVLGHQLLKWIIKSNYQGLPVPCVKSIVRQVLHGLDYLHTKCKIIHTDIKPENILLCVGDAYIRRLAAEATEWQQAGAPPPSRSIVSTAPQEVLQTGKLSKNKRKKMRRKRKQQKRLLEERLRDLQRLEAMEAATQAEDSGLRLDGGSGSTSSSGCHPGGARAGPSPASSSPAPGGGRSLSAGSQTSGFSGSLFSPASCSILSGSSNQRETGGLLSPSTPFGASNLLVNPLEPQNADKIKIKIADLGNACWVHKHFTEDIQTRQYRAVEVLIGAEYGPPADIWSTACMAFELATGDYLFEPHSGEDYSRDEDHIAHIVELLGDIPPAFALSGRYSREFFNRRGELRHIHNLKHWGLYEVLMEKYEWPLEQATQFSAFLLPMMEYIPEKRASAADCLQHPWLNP
Phosphatidylinositol 4-kinase beta (Homo sapiens), sequence (Q9UBF8 2-816 limits assumed): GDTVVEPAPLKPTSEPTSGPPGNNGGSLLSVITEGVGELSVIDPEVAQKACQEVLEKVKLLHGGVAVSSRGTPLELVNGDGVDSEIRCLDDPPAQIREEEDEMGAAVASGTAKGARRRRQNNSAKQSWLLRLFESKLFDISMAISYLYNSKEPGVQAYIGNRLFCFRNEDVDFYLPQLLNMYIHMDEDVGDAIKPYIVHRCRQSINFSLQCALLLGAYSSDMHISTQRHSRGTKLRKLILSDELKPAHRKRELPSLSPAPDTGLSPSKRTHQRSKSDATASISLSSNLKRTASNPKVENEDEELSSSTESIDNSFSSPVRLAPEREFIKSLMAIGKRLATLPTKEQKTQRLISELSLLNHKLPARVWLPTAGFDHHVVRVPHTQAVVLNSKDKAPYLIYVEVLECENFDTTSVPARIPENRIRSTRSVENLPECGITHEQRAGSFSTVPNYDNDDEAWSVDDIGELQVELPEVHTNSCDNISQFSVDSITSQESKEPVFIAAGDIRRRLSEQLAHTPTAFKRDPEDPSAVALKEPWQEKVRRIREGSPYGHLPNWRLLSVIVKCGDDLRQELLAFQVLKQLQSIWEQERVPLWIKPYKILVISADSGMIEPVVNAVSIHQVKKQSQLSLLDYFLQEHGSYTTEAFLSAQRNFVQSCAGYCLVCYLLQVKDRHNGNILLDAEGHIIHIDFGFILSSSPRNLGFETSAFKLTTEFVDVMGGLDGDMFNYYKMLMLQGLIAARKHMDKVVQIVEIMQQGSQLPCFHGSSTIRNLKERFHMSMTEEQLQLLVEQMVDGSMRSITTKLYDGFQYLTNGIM

What is called inhibition is the drop in the measured response relative to a control, in per cent. With `NS(=O)(=O)c1ccc(Nc2ncc(-c3ccccc3)o2)cc1`, the inhibition in assay [1] was 3.8%; in [2], -0.01%; in [3] it was 1.63%; in assay [4], 3.61%; in assay [5] it was 9.04%; in [6] it was 6.06%. Besides, the inhibition in assay [7] was 7.67%; in [8] it was 3.81%; in assay [9] it was 5.86%; in assay [10], 0.56%; in [11], 1.81%; in assay [12] it was -0.91%. Besides, the inhibition was 0.75% in assay [13]; 3.75% in assay [14]; 2.69% in [15]; 0.62% in assay [16]; 3.33% in assay [17]; -3.61% in assay [18]. For the same compound, the values for the inhibition in [19] and in [20] were 4.39% and 0.6%, respectively.
In the case of `CCn1c(-c2nonc2N)nc2cnc(Oc3cccc(NC(=O)c4ccc(N(C)C)cc4)c3)cc21`, the inhibition is 1.36% in assay [1]; -1.98% in [2]; -3.41% in assay [3]; -0.32% in assay [4]; 8.29% in assay [5]; 1.19% in assay [6]. Further, the inhibition in assay [7] is 1.94%; in [8] it was -1.13%; in assay [9] it was 2.57%; in assay [10], 0.02%; in [11], 1.5%; in assay [12], -1.72%. For the same compound, the inhibition in assay [13] was -1.86%; in assay [14] it was -0.72%; in assay [15] it was 0.76%; in assay [16] it was 0.62%; in assay [17] it was 1.65%; in assay [18], -0.87%. The inhibition was 2.47% in assay [19] and -2.61% in assay [20].
Consider `COc1ccc(CNC(=O)c2ccc(-c3cc(-c4nnc(C)o4)ccc3C)cc2)cc1`, for which the inhibition stood at 1.53% in assay [1]; 2.42% in [2]; 6.02% in assay [3]; 19.4% in assay [4]; 66.6% in assay [5]; 10.1% in [6]. The inhibition in [7] turned out to be 46.3%; in [8] it was 1.25%; in assay [9], 2.3%; in [10] it was 0.94%; in assay [11] it was 2.59%; in [12] it was 2.79%. The inhibition is 9.14% in [13]; 0.29% in [14]; -1.87% in [15]; -0.28% in assay [16]; -2.1% in assay [17]; 3.82% in [18]. Besides, the inhibition in [19] worked out at 0.88%; in assay [20], 1.51%.
With `COc1ccc(-c2oc3ncnc(N)c3c2-c2ccc(NC(=O)Nc3cc(C(F)(F)F)ccc3F)cc2)cc1`, the inhibition in assay [1] was 4.66%; in assay [2], 2.74%; in [3] it was 48.7%; in assay [4] it was 4.62%; in assay [5], 30.4%; in [6], 5.32%. The inhibition in assay [7] was 37.8%; in assay [8], 1.95%; in assay [9], 15.3%; in assay [10], -3.37%; in assay [11], 17.6%; in assay [12], 1.18%. Moreover, the inhibition in [13] came to 34.5%; in [14], 2.34%; in assay [15], 20.6%; in assay [16] it was 2.28%; in assay [17], 22.4%; in [18] it was 6.88%. For the same compound, the results for the inhibition in assay [19] and in assay [20] were 5.84% and 0.16%, respectively.
As to `COC(=O)c1sc(-n2cnc3cc(OC)c(OC)cc32)cc1OCc1ccccc1C(F)(F)F`, the inhibition in assay [1] is 2.3%; in assay [2] it was -0.91%; in assay [3], -2.27%; in assay [4], 2.39%; in assay [5] it was 9.56%; in assay [6], 6.02%. Moreover, the inhibition is 8.21% in assay [7]; -0.67% in [8]; 4.4% in assay [9]; 0.89% in assay [10]; 2.9% in assay [11]; -3.05% in [12]. The inhibition is -6.39% in [13]; 4.25% in assay [14]; 4.16% in assay [15]; 2.55% in assay [16]; 4.61% in [17]; -0.98% in assay [18]. Further, the figures for the inhibition in assay [19] and in [20] were -2.56% and -3.91%, respectively.
Regarding `COc1cc(/C=N/Nc2ncnc3[nH]ncc23)ccc1O`, the inhibition was found to be 6.69% in assay [1]; 0.77% in [2]; 1.87% in assay [3]; 7.26% in assay [4]; 6.91% in assay [5]; 4.13% in assay [6]. Besides, the inhibition in assay [7] is 4.56%; in assay [8] it was 1.51%; in assay [9] it was 5.72%; in assay [10], 0.15%; in assay [11] it was 2.2%; in assay [12], -1.89%. The inhibition in assay [13] is 2.08%; in [14], 10.2%; in [15], 44.2%; in assay [16], 3.6%; in assay [17], 20.3%; in assay [18], 6.86%. In addition, the inhibition is 30.9% in assay [19] and -1.46% in assay [20].
Consider `c1ccc(-c2nc3n(c2-c2ccc4c(c2)OCO4)CCC3)nc1`, for which the inhibition in assay [1] was 2.21%; in [2], -1.69%; in [3] it was -1.14%; in [4] it was 4.21%; in assay [5] it was 13.4%; in assay [6], 0.27%. For the same compound, the inhibition in assay [7] is 2.77%; in assay [8], 1.49%; in assay [9], 2.52%; in assay [10] it was 1.78%; in assay [11], 1.88%; in assay [12], -0.51%. In addition, the inhibition in assay [13] is -1.84%; in assay [14], 5.05%; in [15] it was 7.23%; in [16], 6.67%; in assay [17], 8.16%; in assay [18] it was -3.19%. Besides, the results for the inhibition in [19] and in [20] were -2.19% and -1.79%, respectively.

These data come from ChEMBL document CHEMBL1961873, “Compounds: GSK PKIS; Assays: Nanosyn kinase panel” (2012).
